Test results as given in PubChem BioAssay (Tox21).
Inconclusive results are not listed. Where a call stands in place of a potency, no number is given. A number with no mark means an inactive call. Activity calls are given as the source filed them. Calls come from the whole dose curve; as a rule, active = well fitted curve in the direction sought with a large enough effect in the repeat runs; inconclusive = weak or mixed curves; inactive = no such curve, though single readings can be large; an effect the other way counts as inactive or inconclusive.

Experiments:
[1] = qHTS assay to identify small molecule agonists of the RXR signaling pathway - cell viability counter screen (AID 1159529);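 note: HEK 293T cells carrying an RXR-alpha UAS beta-lactamase reporter; series mostly up to about 77 µM; nearly all actives have a fitted effect of over 50% in size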
How it was run: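 In this parallel viability measure, GeneBLAzer RXR-alpha HEK 293T cells (2% charcoal-stripped FBS) were given a 5 hr preincubation, treated with compounds 16 hr at 37 C, and read by CellTiter-Glo luminescence.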

[2] = qHTS assay to identify small molecule antagonists of the retinoid acid receptor (RAR) signaling pathway - cell viability counter screen (AID 1159551); note: nearly all actives have a fitted effect of over 35% in size
How it was run: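 Seed C3RL4 cells; next day add compound, then retinol to 1 uM final; incubate 6 h at 37 C; add CellTiter-Glo; read luminescence after 30 min at RT.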

[3] = qHTS assay to identify small molecule agonists of the retinoic acid receptor (RAR) signaling pathway (AID 1159553); note: potency is the fitted concentration of half-maximal effect
How it was run: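 Activation of retinol signaling was monitored via a RARE luciferase reporter in C3RL4 cells. After 6 hr compound treatment at 37 C, detection reagent was added for 30 min at room temperature before luminescence reading.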

[4] = qHTS assay to identify small molecule antagonists of the estrogen related receptor (ERR) signaling pathway from Tox21 library - cell viability counter screen (AID 1224834); note: nearly all actives have a fitted effect of over 30% in size
How it was run: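 CellTiter-Fluor fluorescence measured; ERR cells; 17.5 h compound incubation at 37 C; 30 min reagent step.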

[5] = biological target: Luciferin 4-monooxygenase (Photinus pyralis) (UniProt P08659); assay: qHTS assay to identify small molecule inhibitors of firefly luciferase (AID 1224835); note: series mostly up to about 120 µM; nearly all actives have a fitted effect of over 25% in size
Luciferin 4-monooxygenase (Photinus pyralis), sequence (P08659 whole entry, looked up): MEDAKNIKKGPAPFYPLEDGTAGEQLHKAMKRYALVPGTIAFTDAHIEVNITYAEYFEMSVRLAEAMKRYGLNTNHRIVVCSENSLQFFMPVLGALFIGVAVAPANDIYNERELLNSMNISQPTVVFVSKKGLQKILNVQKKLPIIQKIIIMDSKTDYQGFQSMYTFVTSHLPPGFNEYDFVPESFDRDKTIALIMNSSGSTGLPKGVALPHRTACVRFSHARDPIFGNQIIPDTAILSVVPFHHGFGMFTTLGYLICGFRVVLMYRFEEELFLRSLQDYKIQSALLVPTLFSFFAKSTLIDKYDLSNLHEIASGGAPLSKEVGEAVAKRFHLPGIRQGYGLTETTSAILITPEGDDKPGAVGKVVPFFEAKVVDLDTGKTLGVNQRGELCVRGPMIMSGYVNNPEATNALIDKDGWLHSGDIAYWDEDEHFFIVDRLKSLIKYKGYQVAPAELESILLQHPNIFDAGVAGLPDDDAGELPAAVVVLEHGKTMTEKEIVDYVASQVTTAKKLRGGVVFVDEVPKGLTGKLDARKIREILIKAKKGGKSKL
How it was run: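 Inhibition of purified Photinus luciferase is measured by luminescence. Substrate levels (D-luciferin, ATP) sit at their KM values. Each compound is tested in a concentration series.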

[6] = qHTS assay to identify small molecule agonists of the constitutive androstane receptor (CAR) signaling pathway - cell viability counter screen (AID 1224836); note: series mostly up to about 92 µM; nearly all actives have a fitted effect of over 45% in size
How it was run: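 Using CellTiter-Fluor, viability of HepG2 cells harbouring hCAR and CYP2B6-2.2kb was measured following 23 h incubation with a 15-concentration compound series plus PK11195 (0.75 uM final).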

[7] = qHTS assay to identify small molecule antagonists of the constitutive androstane receptor (CAR) signaling pathway - cell viability counter screen (AID 1224837); note: series mostly up to about 92 µM; nearly all actives have a fitted effect of over 45% in size
How it was run: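 Using CellTiter-Fluor, viability is scored in HepG2 cells stably carrying hCAR and a 2.2kb CYP2B6 reporter after 23 hr compound exposure across 15 concentrations, with CITCO present at 50 nM.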

[8] = biological target: Nuclear receptor subfamily 1 group I member 3 (Homo sapiens) (UniProt Q14994); assay: qHTS assay to identify small molecule antagonists of the constitutive androstane receptor (CAR) signaling pathway (AID 1224838);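 note: HepG2 cells stably expressing hCAR with CYP2B6 luciferase reporter stimulated by CITCO; nearly all actives have a fitted effect of over 40% in size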
Nuclear receptor subfamily 1 group I member 3 (Homo sapiens), sequence (Q14994 whole entry, looked up): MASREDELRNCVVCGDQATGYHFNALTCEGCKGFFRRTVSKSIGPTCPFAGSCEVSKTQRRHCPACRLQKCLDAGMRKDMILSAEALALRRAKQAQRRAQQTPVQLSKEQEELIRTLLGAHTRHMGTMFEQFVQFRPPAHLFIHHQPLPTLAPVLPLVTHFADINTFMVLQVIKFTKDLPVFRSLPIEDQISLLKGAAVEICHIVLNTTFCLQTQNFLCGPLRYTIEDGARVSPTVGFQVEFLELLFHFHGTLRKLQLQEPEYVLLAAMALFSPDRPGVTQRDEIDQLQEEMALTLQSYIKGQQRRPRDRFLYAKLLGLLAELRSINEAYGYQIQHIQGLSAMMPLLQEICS
How it was run: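 Reporter luminescence was quantified after 24 h exposure of hCAR/CYP2B6-2.2kb double-stable HepG2 cells to compounds at 15 concentrations in the presence of 50 nM CITCO final.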

[9] = biological target: Nuclear receptor subfamily 1 group I member 3 (Homo sapiens) (UniProt Q14994); assay: qHTS assay to identify small molecule agonists of the constitutive androstane receptor (CAR) signaling pathway (AID 1224839);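 note: HepG2 cells stably carrying human CAR and a CYP2B6 luciferase reporter; series mostly up to about 92 µM; nearly all actives have a fitted effect of over 15% in size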
How it was run: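 Double-stable HepG2 cells (hCAR, CYP2B6-2.2kb) seeded 4 h before compound addition. Exposure 24 h with 0.75 uM PK11195 final. Luciferase detected by ONE-Glo.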

[10] = qHTS assay to identify small molecule antagonists of the retinoic acid receptor (RAR) signaling pathway (AID 1159552; note: nearly all actives have a fitted effect of over 50% in size)
How it was run: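 C3RL4 RARE-luc cells, overnight plating; retinol 1 uM final added right after compound; 6 hr 37 C; luciferase read at 30 min RT.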

Row | SMILES | outcome [1] | outcome [2] | Potency [3] | outcome [4] | Potency [5] | outcome [6] | outcome [7] | Potency [8] | Potency [9] | outcome [10]
1 | CN1CCOC(c2ccccc2)c2ccccc2C1 (centres undefined) | inactive | inactive | inactive | inactive | inactive | inactive | inactive | inactive | inactive | 
2 | CN(C)CC/C=C1/c2ccccc2COc2ccc(CC(=O)O)cc21 | inactive | inactive | inactive | inactive | inactive | inactive | inactive | inactive | inactive | 
3 | OCC1CCC(CO)CC1 (centres undefined) | inactive | inactive | inactive | inactive |  | inactive | inactive | inactive | inactive | inactive
4 | CC(=O)C(C)O (centres undefined) | inactive |  | inactive | inactive |  | inactive | inactive | inactive | inactive | inactive
5 | Cc1ccccc1C(N)=O | inactive |  | inactive | inactive | inactive | inactive | inactive | inactive | inactive | inactive
6 | CC1CC(=O)CC(C)(C)C1 (centres undefined) |  | inactive | inactive | inactive | inactive | inactive | inactive |  |  | inactive
7 | CN(C)CCCCl | inactive |  | inactive | inactive | inactive | inactive | inactive | inactive | inactive | inactive
8 | CCC(C)OC(C)CC (centres undefined) | inactive |  | inactive | inactive |  | inactive | inactive | inactive |  | inactive
9 | CCCCOC(=O)[C@H](C)O | inactive |  | inactive | inactive | inactive | inactive | inactive | inactive | inactive | inactive
10 | O=C=NCC1CCCC(CN=C=O)C1 (centres undefined) | inactive |  | inactive | inactive | inactive | inactive | inactive | inactive | inactive | inactive
11 | CC1=NN(c2ccc(S(=O)(=O)O)cc2)C(=O)C1 | inactive |  | inactive | inactive | inactive | inactive | inactive | inactive | inactive | inactive
12 | CCCCSCCCC | inactive |  | inactive | inactive | inactive | inactive | inactive | inactive | inactive | 
13 | CCNC(=O)NCc1cccc(Cl)c1 | inactive |  | inactive | inactive |  | inactive | inactive | inactive | inactive | inactive
14 | CO/N=C(/C(=O)N[C@@H]1C(=O)N2C(C(=O)[O-])=C(C[n+]3ccn4ncccc43)CS[C@H]12)c1nsc(N)n1 | inactive |  | inactive | inactive | inactive | inactive | inactive | inactive | inactive | inactive
15 | N#Cc1cscn1 |  | inactive | inactive | inactive | inactive | inactive | inactive | inactive |  | inactive
16 | CCCCOCCOC(=O)COc1ccc(Cl)cc1Cl | inactive |  | inactive | inactive | inactive | inactive | inactive | inactive | inactive | inactive
17 | CC(CO)(CO)CO | inactive |  | inactive | inactive | inactive | inactive | inactive | inactive | inactive | inactive
18 | CCCC(=O)OCCC(C)CCC=C(C)C (centres undefined) | inactive |  | inactive | inactive | inactive | inactive | inactive | inactive |  | 
19 | C=C(C)C1CC=C(C)C(=O)C1 (centres undefined) | inactive |  |  | inactive | inactive | inactive | inactive |  |  | 
20 | CC(C)Nc1ccccc1 | inactive |  | inactive | inactive | inactive | inactive | inactive | inactive | inactive | inactive
21 | Nc1nc(-c2ccccc2)c(Br)c(=O)[nH]1 |  | inactive | inactive | inactive | inactive | inactive | inactive | inactive |  | inactive
22 | CC(=O)CC(=O)Nc1ccc(C)cc1C | inactive |  | inactive | inactive | inactive | inactive | inactive | inactive | inactive | inactive
23 | CC1OCCC1=O (centres undefined) | inactive |  | inactive | inactive | inactive | inactive | inactive | inactive | inactive | inactive
24 | N#Cc1ccccc1O | inactive |  | inactive | inactive | inactive | inactive | inactive | inactive | inactive | inactive
25 | CC(=O)Nc1ccc(OC(=O)c2ccccc2OC(C)=O)cc1 | inactive |  | 23.7 µM (active) | inactive | inactive | inactive | inactive | inactive |  | inactive
